Inhibition data for 40 molecules are collected here from ChEMBL document CHEMBL3433997, “St. Jude Leishmania screening dataset” (2016).

Structures are written as SMILES. “And” between values parts separate entries of the source, which are not always exact repeats. Equal values may be shown once.

Solute carrier family 2, facilitated glucose transporter member 1 (Homo sapiens), sequence (P11166 whole entry): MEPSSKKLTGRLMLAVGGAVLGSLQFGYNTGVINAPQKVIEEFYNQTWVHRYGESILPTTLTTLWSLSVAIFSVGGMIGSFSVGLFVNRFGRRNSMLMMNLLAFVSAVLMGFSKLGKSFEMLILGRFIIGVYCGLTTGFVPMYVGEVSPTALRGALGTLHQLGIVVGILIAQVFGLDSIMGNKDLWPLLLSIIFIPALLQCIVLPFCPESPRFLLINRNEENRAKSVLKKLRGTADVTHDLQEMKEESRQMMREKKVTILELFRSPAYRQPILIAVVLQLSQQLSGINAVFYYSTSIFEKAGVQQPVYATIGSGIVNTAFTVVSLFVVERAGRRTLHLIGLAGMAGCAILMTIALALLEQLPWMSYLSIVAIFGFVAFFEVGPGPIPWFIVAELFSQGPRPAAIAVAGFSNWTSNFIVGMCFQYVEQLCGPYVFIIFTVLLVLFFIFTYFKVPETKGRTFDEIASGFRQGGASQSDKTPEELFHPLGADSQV

The first assay concerns the target Solute carrier family 2, facilitated glucose transporter member 1 (Homo sapiens) (UniProt P11166). In words: ST_JUDE_LEISH: Cytotoxicity at 2uM final concentration against transgenic Leishmania Mexicana promastigotes LmGLUT1 that are glucose transport deficient and complemented with the human glucose transporter GLUT1. Activity is measured by DNA content using SYBR green in vitro. The class given is functional.
As for `Cc1c(CNCCCNc2cc(=O)c3ccccc3[nH]2)sc(C(F)F)c1Br`, the inhibition (in general, the change of the read-out against control, counted positive when it falls) was -0.36%.
The same measure, in the same setting: the figure for `CC(C)[C@H](NC(=O)c1c(CN2CCC(N3CCCCC3)CC2)c(-c2ccccc2)nc2cc(O)ccc12)c1ccccc1` is 2.26%; for `COc1cc(Cc2cnc(N)nc2N)cc(OCCCC(=O)O)c1OC` it is 2.98%; for `COc1ccc(NC(=O)Nc2ccc(-c3ccccc3)cc2)cc1Cn1nc(Cl)c(N2CCCNCC2)cc1=O` it is 0.73%.
The same measure, in the same setting: the figure for `Cc1nc2ccc3nc(NC(=O)c4ccno4)sc3c2s1` is 1.74%; for `Nc1nc(O)c2c(n1)CCc1c(Br)cccc1-2` it is -1.17%.
As to `CC(C)CCNC(=O)c1cnc2c(O)cccc2c1Nc1cccc(NC(=O)c2ccc(F)cc2)c1`, the inhibition came out at 4.52%.
On the same count and under the same terms, the figure for `CCC(=O)Nc1nnc(Cc2ccc(OC)c(OC)c2)s1` is 9.1%; for `O=C(NCCN1CCCC1)c1ccc(-c2cccc(-c3nc4cc(F)ccc4[nH]3)c2)cc1` it is -0.16%; for `CC1(C)N=C(N)N=C(Nc2ccc(F)c(F)c2)N1` it is 0.74%.
Still for that read-out and setting: the figure for `COc1ccc(C2CC(=O)C3=C(C2)NC(C)=C(C(=O)OC(C)C)C3c2ccc(O)cc2)cc1OC` (stereo not given) is 8.55%; for `O=C(Nc1ccc2c(c1)CN(Cc1ccc(N3CCCC3)o1)CCC2)c1ccoc1` it is 19.8%; for `COCCCNc1sc(S(=O)(=O)c2ccccc2)nc1S(=O)(=O)c1ccc(C)cc1` it is -0.53%.
For the molecule `CCNC(=O)Nc1cccc(-c2ccc(-c3nc4cccc(C)c4[nH]3)s2)c1`, the inhibition came to 1.49%.
In the case of `COc1cccc(C(=O)NCc2cccs2)c1Oc1ccccc1`, the inhibition turned out to be 13.2%.
On the same count and under the same terms, the result for `CC1=C(C(=O)OCCOCc2ccccc2)C(c2ccccc2C(F)(F)F)C(C(=O)OCCOCc2ccccc2)=C(C)N1` reads -0.46%; that for `CCCCOc1ccc(C(=O)C(CCC(CNC(C)(C)C)C(=O)c2ccc(OCCCC)cc2)CNC(C)(C)C)cc1` (stereo not given), 43.9%; that for `COc1ccc2nccc([C@@H](O)CN3CCC(NCc4nc5c(cc4Cl)SCC(=O)N5)C(F)C3)c2c1` (stereo not given in full), 2.28% and 11.3%.
Same read-out and setting: the result for `CN(C)c1ccc(C=Cc2nc(=O)c3ccccc3o2)cc1` reads 1.38%; that for `NCCNc1ccc([N+](=O)[O-])cc1C(=O)Nc1cccc(C(F)(F)F)c1`, 3.02%.
Same read-out and setting: the result for `Cc1cc(OCCCN2CCC(NS(=O)(=O)c3cccc(Br)c3)C2)c2ccccc2n1` (stereo not given) reads 0.6%; that for `COc1ccc2nccc([C@@H](O)CN3CCC(NCc4cc5cccc6c5n(c4=O)CCC6)CC3)c2c1`, 2.12%; that for `Cc1cccc2nc(-c3ccc(-c4cccc(NC(=O)CN5CCN(C)CC5)c4)s3)[nH]c12`, -0.82%.
As to `CNc1ccc(CNCc2ccc(-c3ccc(-c4nc5cc(F)ccc5[nH]4)cc3)cc2)cc1`, the inhibition was 3.2%.
Still for that read-out and setting: the result for `CCN(CC)CCCN(C(=O)Nc1ccc(C#N)cc1)c1nc(-c2ccc(F)cc2)cs1` reads -0.54%; that for `Cc1cc(CN2CC[C@H](NC(=O)c3ccc(Cl)c(Cl)c3)C2)ccc1OCCN1CCCC1`, -1.05%; that for `COc1ccc(-n2ccnc2)cc1CNC1CCN(CC2Cn3c(=O)ccc4ccc(F)c2c43)CC1` (stereo not given), 4.7%.
Still for that read-out and setting: the result for `Cc1cc(CN2CC[C@H](NC(=O)c3ccc(Cl)c(Cl)c3)C2)ccc1OC1CCN(Cc2ccccc2)CC1` reads 11%; that for `CC(C)c1cc(C(=O)N[C@@H](Cc2ccccc2)[C@H](O)CNC2CCCCC2)cc(N2CCCC2=O)c1`, 2.19%.
Same read-out and setting: the figure for `Cc1cccc2nc(-c3cccc(-c4ccc(NC(=O)Nc5cccc(C#N)c5)cc4)c3)[nH]c12` is 2.14%; for `CC1(C)N=C(N)N=C(N)N1c1cc(Cl)c(Cl)cc1Cl` it is -2.58%; for `O=C(c1c(-c2[nH]c3ccccc3c2C(=O)C(F)(F)F)[nH]c2ccccc12)C(F)(F)F` it is 1.75%.
For `Cc1c(CN2CCC(N3CCC(C(=O)NC4CC4)CC3)CC2)[nH]c2c(Cl)cccc12`, the inhibition was 9.37%.
Still for that read-out and setting: the figure for `Cc1cc(=NN=Cc2ccccn2)c2cc(C(F)(F)F)ccc2[nH]1` is -0.43%.
Still for that read-out and setting: the result for `CC(C)N1CCN(CCCCNc2c3ccccc3nc3ccccc23)CC1` reads 33%.
In the case of `CC(=O)Nc1nc(C(=O)Nc2ccc(-c3cccc(-c4nc5ccccc5[nH]4)c3)cc2)cs1`, the inhibition turned out to be 1.93%.
Same read-out and setting: the figure for `Cc1cccc2nc(-c3ccc(-c4cccc(CN5CCN(CCO)CC5)c4)cc3)[nH]c12` is 7.34%.
The same measure, in the same setting: the result for `O=C(/C=C/c1ccc(Cl)c(Cl)c1)NCCCCCN1CCC(NC(=O)Nc2ccc(Cl)cc2Cl)CC1` reads -0.07%.
In the case of `Cc1nnsc1C(=O)Nc1ccc(-c2cccc(-c3nc4cc(C(F)(F)F)ccc4[nH]3)c2)cc1`, the inhibition stood at 0.51%.
On the same count and under the same terms, the figure for `O=C(/C=C/c1ccc2ccccc2c1)NCC1(c2ccc(-c3ccccc3)cc2)CCOCC1` is 2.52%.

A further assay addresses Hexose transporter 1 (Plasmodium falciparum) (UniProt O97467). As to the kind of experiment: ST_JUDE_LEISH: Cytotoxicity at 2uM final concentration against transgenic Leishmania Mexicana promastigotes LmPfHT that are glucose transport deficient and complemented with the Plasmodium falciparum hexose transporter. Activity is measured by DNA content using SYBR green in vitro. It counts as functional.
Regarding `Cc1c(CNCCCNc2cc(=O)c3ccccc3[nH]2)sc(C(F)F)c1Br`, the inhibition was -0.4%.
The same measure, in the same setting: the result for `CC(C)[C@H](NC(=O)c1c(CN2CCC(N3CCCCC3)CC2)c(-c2ccccc2)nc2cc(O)ccc12)c1ccccc1` reads 1.22%; that for `COc1cc(Cc2cnc(N)nc2N)cc(OCCCC(=O)O)c1OC`, 1.62%; that for `COc1ccc(NC(=O)Nc2ccc(-c3ccccc3)cc2)cc1Cn1nc(Cl)c(N2CCCNCC2)cc1=O`, 0.83%.
Still for that read-out and setting: the figure for `Cc1nc2ccc3nc(NC(=O)c4ccno4)sc3c2s1` is 1.13%; for `Nc1nc(O)c2c(n1)CCc1c(Br)cccc1-2` it is -0.59%; for `CC(C)CCNC(=O)c1cnc2c(O)cccc2c1Nc1cccc(NC(=O)c2ccc(F)cc2)c1` it is 7.98%.
The same measure, in the same setting: the figure for `CCC(=O)Nc1nnc(Cc2ccc(OC)c(OC)c2)s1` is 10.1%; for `O=C(NCCN1CCCC1)c1ccc(-c2cccc(-c3nc4cc(F)ccc4[nH]3)c2)cc1` it is 0%; for `CC1(C)N=C(N)N=C(Nc2ccc(F)c(F)c2)N1` it is 0.06%.
Consider `COc1ccc(C2CC(=O)C3=C(C2)NC(C)=C(C(=O)OC(C)C)C3c2ccc(O)cc2)cc1OC` (stereo not given), for which the inhibition was 8.07%.
For `O=C(Nc1ccc2c(c1)CN(Cc1ccc(N3CCCC3)o1)CCC2)c1ccoc1`, the inhibition worked out at 12.8%.
On the same count and under the same terms, the result for `COCCCNc1sc(S(=O)(=O)c2ccccc2)nc1S(=O)(=O)c1ccc(C)cc1` reads -2.3%.
On the same count and under the same terms, the figure for `CCNC(=O)Nc1cccc(-c2ccc(-c3nc4cccc(C)c4[nH]3)s2)c1` is 1.4%; for `COc1cccc(C(=O)NCc2cccs2)c1Oc1ccccc1` it is 12.2%.
Still for that read-out and setting: the result for `CC1=C(C(=O)OCCOCc2ccccc2)C(c2ccccc2C(F)(F)F)C(C(=O)OCCOCc2ccccc2)=C(C)N1` reads -0.98%; that for `CCCCOc1ccc(C(=O)C(CCC(CNC(C)(C)C)C(=O)c2ccc(OCCCC)cc2)CNC(C)(C)C)cc1` (stereo not given), 12.2%; that for `COc1ccc2nccc([C@@H](O)CN3CCC(NCc4nc5c(cc4Cl)SCC(=O)N5)C(F)C3)c2c1` (stereo not given in full), 2.07% and 9.64%.
In the case of `CN(C)c1ccc(C=Cc2nc(=O)c3ccccc3o2)cc1`, the inhibition stood at 3.22%.
`NCCNc1ccc([N+](=O)[O-])cc1C(=O)Nc1cccc(C(F)(F)F)c1`: the inhibition amounted to 3.19%.
On to `Cc1cc(OCCCN2CCC(NS(=O)(=O)c3cccc(Br)c3)C2)c2ccccc2n1` (stereo not given), for which the inhibition stood at 1.51%.
On the same count and under the same terms, the figure for `COc1ccc2nccc([C@@H](O)CN3CCC(NCc4cc5cccc6c5n(c4=O)CCC6)CC3)c2c1` is 2.16%; for `Cc1cccc2nc(-c3ccc(-c4cccc(NC(=O)CN5CCN(C)CC5)c4)s3)[nH]c12` it is -1.13%.
Regarding `CNc1ccc(CNCc2ccc(-c3ccc(-c4nc5cc(F)ccc5[nH]4)cc3)cc2)cc1`, the inhibition is -0.46%.
Same read-out and setting: the result for `CCN(CC)CCCN(C(=O)Nc1ccc(C#N)cc1)c1nc(-c2ccc(F)cc2)cs1` reads 2.42%; that for `Cc1cc(CN2CC[C@H](NC(=O)c3ccc(Cl)c(Cl)c3)C2)ccc1OCCN1CCCC1`, 1.81%; that for `COc1ccc(-n2ccnc2)cc1CNC1CCN(CC2Cn3c(=O)ccc4ccc(F)c2c43)CC1` (stereo not given), 4.54%.
Still for that read-out and setting: the result for `Cc1cc(CN2CC[C@H](NC(=O)c3ccc(Cl)c(Cl)c3)C2)ccc1OC1CCN(Cc2ccccc2)CC1` reads 8.06%; that for `CC(C)c1cc(C(=O)N[C@@H](Cc2ccccc2)[C@H](O)CNC2CCCCC2)cc(N2CCCC2=O)c1`, 1.07%; that for `Cc1cccc2nc(-c3cccc(-c4ccc(NC(=O)Nc5cccc(C#N)c5)cc4)c3)[nH]c12`, 2.03%.
The same measure, in the same setting: the result for `CC1(C)N=C(N)N=C(N)N1c1cc(Cl)c(Cl)cc1Cl` reads -2.74%.
For the molecule `O=C(c1c(-c2[nH]c3ccccc3c2C(=O)C(F)(F)F)[nH]c2ccccc12)C(F)(F)F`, the inhibition was found to be 0.78%.
The same measure, in the same setting: the result for `Cc1c(CN2CCC(N3CCC(C(=O)NC4CC4)CC3)CC2)[nH]c2c(Cl)cccc12` reads 11.6%.
The same measure, in the same setting: the figure for `Cc1cc(=NN=Cc2ccccn2)c2cc(C(F)(F)F)ccc2[nH]1` is -1.03%.
The same measure, in the same setting: the result for `CC(C)N1CCN(CCCCNc2c3ccccc3nc3ccccc23)CC1` reads 41%.
Regarding `CC(=O)Nc1nc(C(=O)Nc2ccc(-c3cccc(-c4nc5ccccc5[nH]4)c3)cc2)cs1`, the inhibition was found to be 2.85%.
In the case of `Cc1cccc2nc(-c3ccc(-c4cccc(CN5CCN(CCO)CC5)c4)cc3)[nH]c12`, the inhibition is 4.65%.
Still for that read-out and setting: the result for `O=C(/C=C/c1ccc(Cl)c(Cl)c1)NCCCCCN1CCC(NC(=O)Nc2ccc(Cl)cc2Cl)CC1` reads -0.77%; that for `Cc1nnsc1C(=O)Nc1ccc(-c2cccc(-c3nc4cc(C(F)(F)F)ccc4[nH]3)c2)cc1`, 0.86%.
Same read-out and setting: the figure for `O=C(/C=C/c1ccc2ccccc2c1)NCC1(c2ccc(-c3ccccc3)cc2)CCOCC1` is 2.55%.
